PubChem BioAssay (NCATS)
Results filed as inconclusive are left out. Calls of active or inactive are those of the source. Unless noted, the call rests on the fitted dose curve; in most records, active means well fitted curve in the direction sought with a large enough effect; inconclusive means small, poorly fitted or top-dose-only effect, or another doubt; inactive means no such curve, though single readings can be large; an effect the other way counts as inactive or inconclusive.

Assays:
[1] = qHTS of pediatric cancer cell lines to identify multiple opportunities for drug repurposing: Primary screen for TC32 cells (AID 1347089); further: nearly all actives have a fitted effect of over 60% in size
In short: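 Measured quantity: luminescence from CellTiter-Glo, reflecting metabolically active TC32 cells following 48 h of compound. Curves came straight from multi-point titrations, with 8 or 11 points in primary and 11 in confirmatory screening.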

[2] = qHTS of pediatric cancer cell lines to identify multiple opportunities for drug repurposing: Primary screen for DAOY cells (AID 1347090); further: series mostly up to about 46 µM; nearly all actives have a fitted effect of over 55% in size
In short: (§1)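 Eight- or eleven-point concentration series, 48 h treatment at 37 degrees C in growth media; readout CellTiter-Glo luminescence. Potency and efficacy were taken from the concentration-response curves.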

[3] = qHTS of pediatric cancer cell lines to identify multiple opportunities for drug repurposing: Primary screen for SJ-GBM2 cells (AID 1347091)
In short: as §1

[4] = qHTS of pediatric cancer cell lines to identify multiple opportunities for drug repurposing: Primary screen for A673 cells (AID 1347092); further: nearly all actives have a fitted effect of over 45% in size
In short: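 Cells are plated, rested 5 h, dosed by pintool, incubated 48 h, then lysed with CellTiter-Glo and read by luminescence. DMSO is the neutral control; bortezomib at 2.3 uM final is the positive control.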

[5] = qHTS of pediatric cancer cell lines to identify multiple opportunities for drug repurposing: Primary screen for SK-N-MC cells (AID 1347093); further: series mostly up to about 46 µM
In short: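 Metabolically active cells were quantified by ATP-dependent luminescence (CellTiter-Glo, 15 min at room temperature) following 48 h treatment. Cells had been plated at 500-1,000 per well and settled for 5 h beforehand.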

[6] = qHTS of pediatric cancer cell lines to identify multiple opportunities for drug repurposing: Primary screen for BT-37 cells (AID 1347094); further: series mostly up to about 57 µM
In short: (§2)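 ATP-based luminescence (CellTiter-Glo) quantifies viability after a 48-hour exposure. Compounds are dosed across 8 or 11 final concentrations; DMSO and 2.3 µM bortezomib serve as controls.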

[7] = qHTS of pediatric cancer cell lines to identify multiple opportunities for drug repurposing: Primary screen for NB-EBc1 cells (AID 1347095)
In short: as §2

[8] = qHTS of pediatric cancer cell lines to identify multiple opportunities for drug repurposing: Primary screen for U-2 OS cells (AID 1347096); further: nearly all actives have a fitted effect of over 50% in size
In short: (§3)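 Cells (500-1,000/well) in growth media were settled 5 h at 37 degrees C, then given compounds for 48 h. Viability was read as CellTiter-Glo luminescence. Primary runs used MIPE at 11 points (0.78 nM-46 µM) and NPC at 8 points (0.59 nM-46 µM); follow-ups used 11 points.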

[9] = qHTS of pediatric cancer cell lines to identify multiple opportunities for drug repurposing: Primary screen for Saos-2 cells (AID 1347097); further: nearly all actives have a fitted effect of over 40% in size
In short: as §2

[10] = qHTS of pediatric cancer cell lines to identify multiple opportunities for drug repurposing: Primary screen for SK-N-SH cells (AID 1347098);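 further: DMSO served as neutral control and bortezomib at 2.3 µM as positive control; nearly all actives have a fitted effect of over 65% in size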
In short: (§4)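 Cells (500-1,000/well) rested 5 h, then received compounds for 48 h; metabolically active cells were measured by CellTiter-Glo luminescence. Final concentrations spanned up to 46 µM (MIPE, 11-point) or 0.59 nM-46 µM (NPC, 8-point) in primary screens, 11-point in follow-ups.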

[11] = qHTS of pediatric cancer cell lines to identify multiple opportunities for drug repurposing: Primary screen for NB1643 cells (AID 1347099); further: nearly all actives have a fitted effect of over 50% in size
In short: as §2

[12] = qHTS of pediatric cancer cell lines to identify multiple opportunities for drug repurposing: Primary screen for LAN-5 cells (AID 1347100)
In short: as §3

[13] = qHTS of pediatric cancer cell lines to identify multiple opportunities for drug repurposing: Primary screen for Rh18 cells (AID 1347102); further: nearly all actives have a fitted effect of over 65% in size
In short: as §3

[14] = qHTS of pediatric cancer cell lines to identify multiple opportunities for drug repurposing: Primary screen for OHS-50 cells (AID 1347103); further: nearly all actives have a fitted effect of over 40% in size
In short: as §4

[15] = qHTS of pediatric cancer cell lines to identify multiple opportunities for drug repurposing: Primary screen for RD cells (AID 1347104); further: nearly all actives have a fitted effect of over 55% in size
In short: as §2

[16] = qHTS of pediatric cancer cell lines to identify multiple opportunities for drug repurposing: Primary screen for BT-12 cells (AID 1347101); further: nearly all actives have a fitted effect of over 25% in size
In short: as §4

[17] = target: T1, Tyrosine-protein phosphatase non-receptor type substrate 1 (Homo sapiens) + Leukocyte surface antigen CD47 (Homo sapiens) (UniProt P78324+Q08722); assay: CD47-SIRPalpha protein protein interaction - LANCE assay qHTS validation (AID 1347057; active means well fitted curve in the direction sought with a large enough effect in the signal ratio, with a control signal flat, not every such curve was filed as active; the % refers to the signal ratio; further: series mostly up to about 38 µM)
In short: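 Inhibition of soluble CD47/SIRPalpha ectodomain association by titrated compounds, measured as 665/615 nm time-resolved FRET ratio after sequential 30 min room-temperature incubations.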

[18] = target: T1, Tyrosine-protein phosphatase non-receptor type substrate 1 (Homo sapiens) + Leukocyte surface antigen CD47 (Homo sapiens); assay: CD47-SIRPalpha protein protein interaction - HTRF assay qHTS validation (AID 1347058; active means well fitted curve in the direction sought with a large enough effect in the signal ratio, not every such curve was filed as active; the % refers to the signal ratio; further: series mostly up to about 38 µM)
In short: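 Soluble extracellular domains (6His-CD47, Avi-tag-biotinylated SIRPalpha) in PBS pH 7.4 with 0.05% IGEPAL CA-630. Compounds were preincubated 30 min at RT with CD47 and anti-His-Eu, then SIRPalpha and SAV-XL665 were added. TR-FRET 665/615 ratio.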

[19] = target: T1, Tyrosine-protein phosphatase non-receptor type substrate 1 (Homo sapiens) + Leukocyte surface antigen CD47 (Homo sapiens); assay: CD47-SIRPalpha protein protein interaction - Alpha assay qHTS validation (AID 1347059);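 further: bead proximity luminescence from CD47 binding SIRPalpha after compound preincubation with SIRPalpha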
In short: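 In PBS (pH 7.4) with 0.05% IGEPAL CA-630, compound is preincubated with biotin-Avi-SIRPalpha ectodomain before His-CD47 ectodomain and affinity beads are added. Light-protected room-temperature incubations; AlphaScreen readout.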

[20] = target: Parathyroid hormone/parathyroid hormone-related peptide receptor (Homo sapiens) (UniProt Q03431); assay: qHTS for PTHR1 Agonists: Optimization Screen against the NCGC LOPAC library (AID 1347079);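 further: GloSensor cAMP luminescence in HEK-293 GP2 cells expressing human PTHR1 with IBMX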
In short: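 HEK-293 GP2 cells, PTHR1 + GloSensor cAMP; 3000 cells/well, o/n. Luciferin + IBMX 0.5mM each (stock), 1 hr 37C. Cpd titration, 1 hr 37C. Lum after 15 min RT. Ctrl M-PTH(1-15) top 10uM.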

Measured: Potency

T1 sequence (P78324 whole entry, looked up, the tested form may be a part): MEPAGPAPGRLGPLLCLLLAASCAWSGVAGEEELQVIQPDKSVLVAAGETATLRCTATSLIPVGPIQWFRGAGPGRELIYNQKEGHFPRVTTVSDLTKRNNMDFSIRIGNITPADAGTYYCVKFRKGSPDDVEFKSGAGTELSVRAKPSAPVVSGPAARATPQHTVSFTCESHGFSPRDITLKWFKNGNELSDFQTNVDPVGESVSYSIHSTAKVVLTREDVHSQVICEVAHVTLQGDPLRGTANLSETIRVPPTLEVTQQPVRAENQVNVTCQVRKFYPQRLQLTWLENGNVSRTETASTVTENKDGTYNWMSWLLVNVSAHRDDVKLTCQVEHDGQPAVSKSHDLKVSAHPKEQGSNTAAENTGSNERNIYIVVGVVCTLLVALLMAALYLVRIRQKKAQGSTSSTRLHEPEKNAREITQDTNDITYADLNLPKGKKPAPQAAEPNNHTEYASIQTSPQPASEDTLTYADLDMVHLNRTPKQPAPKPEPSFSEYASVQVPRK
T1 sequence (Q08722 whole entry, looked up, the tested form may be a part): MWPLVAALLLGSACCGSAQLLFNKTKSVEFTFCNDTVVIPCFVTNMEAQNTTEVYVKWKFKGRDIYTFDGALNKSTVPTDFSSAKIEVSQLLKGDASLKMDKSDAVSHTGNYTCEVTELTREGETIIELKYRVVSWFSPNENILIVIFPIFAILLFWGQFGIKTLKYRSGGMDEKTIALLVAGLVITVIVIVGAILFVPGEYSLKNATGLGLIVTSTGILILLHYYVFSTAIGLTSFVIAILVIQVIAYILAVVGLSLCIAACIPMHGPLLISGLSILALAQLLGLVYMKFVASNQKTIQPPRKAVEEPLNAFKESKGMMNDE
Sequence of Parathyroid hormone/parathyroid hormone-related peptide receptor (Homo sapiens) (Q03431 whole entry, looked up): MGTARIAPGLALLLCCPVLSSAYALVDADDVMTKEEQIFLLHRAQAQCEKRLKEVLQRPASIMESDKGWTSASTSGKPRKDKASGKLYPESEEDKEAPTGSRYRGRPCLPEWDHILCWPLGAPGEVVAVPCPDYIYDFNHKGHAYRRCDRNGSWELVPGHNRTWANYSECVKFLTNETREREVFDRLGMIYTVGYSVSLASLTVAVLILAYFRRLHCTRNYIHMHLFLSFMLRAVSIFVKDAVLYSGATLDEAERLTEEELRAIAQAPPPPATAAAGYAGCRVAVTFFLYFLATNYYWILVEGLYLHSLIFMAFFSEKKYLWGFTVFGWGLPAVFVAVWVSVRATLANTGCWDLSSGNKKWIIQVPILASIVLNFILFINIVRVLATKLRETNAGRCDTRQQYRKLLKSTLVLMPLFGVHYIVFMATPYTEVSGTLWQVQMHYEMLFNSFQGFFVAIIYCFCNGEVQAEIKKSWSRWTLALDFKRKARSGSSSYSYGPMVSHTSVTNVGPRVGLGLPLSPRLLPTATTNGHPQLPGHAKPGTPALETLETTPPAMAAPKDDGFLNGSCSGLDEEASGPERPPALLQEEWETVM

CCCCCCCC/C=C\CCCCCCCCN
not listed: [16] | [17] | [18] | [19] | [20]
inactive: all other assays above

C[N+]12CCC(CC1)C(OC(=O)C(O)(c1ccccc1)c1ccccc1)C2 (centres undefined)
not listed: [17] | [18] | [19] | [20]
inactive: all other assays above

CC(=O)NC(=O)c1ccccc1O
not listed: [17] | [18] | [19] | [20]
inactive: all other assays above

O=S(=O)(O)c1ccc(O)cc1
not listed: [17] | [18] | [19] | [20]
inactive: all other assays above

O=C(Nc1cccc(C2=NCCN2)c1)Nc1cccc(C2=NCCN2)c1
not listed: [16] | [17] | [18] | [19] | [20]
inactive: all other assays above

CC(=O)NO
not listed: [17] | [18] | [19] | [20]
inactive: all other assays above

COc1cc(NS(=O)(=O)c2ccc(N)cc2)ncn1
not listed: [17] | [18] | [19] | [20]
inactive: all other assays above

Clc1cccc(C(c2ccc3nc[nH]c3c2)n2ccnc2)c1 (centres undefined)
not listed: [17] | [18] | [19] | [20]
inactive: all other assays above

CCOc1cc(OCC)c(C(=O)CCC(=O)O)cc1OCC
not listed: [17] | [18] | [19] | [20]
inactive: all other assays above

COc1ccccc1N1CCN(CCCCNC(=O)c2ccc(-c3ccc(C(C)=O)cc3)cc2)CC1
not listed: [17] | [18] | [19] | [20]
inactive: all other assays above

CC(C(=O)O)c1cccc(Oc2ccccc2)c1 (centres undefined)
not listed: [14] | [17] | [18] | [19] | [20]
inactive: all other assays above

CCOC(=O)[C@H](CCc1ccccc1)N[C@@H](C)C(=O)N1[C@H](C(=O)O)C[C@H]2CCCC[C@@H]21
inactive: [17] | [18] | [19] | [20]

CC1CCc2c(N3CCC(O)CC3)c(F)cc3c(=O)c(C(=O)O)cn1c23 (centres undefined)
not listed: [16] | [17] | [18] | [19] | [20]
inactive: all other assays above

Cc1cccc(C)c1NC(=O)CN1CCCC1
not listed: [14] | [17] | [18] | [19] | [20]
inactive: all other assays above

COP(=O)(OC)OC(c1ccc(Cl)cc1)P(=O)(OC)OC (centres undefined)
not listed: [17] | [18] | [19] | [20]
inactive: all other assays above

O=C(O)Cc1csc(-c2ccc(Cl)cc2)n1
not listed: [17] | [18] | [19] | [20]
inactive: all other assays above
